# Assay results taken from the supplement of paper PMC6522484.
# ± gives the standard deviation of the averaged measurements.
# Assays:
# DLD1 [1] = experiment: cell viability (CellTiter-Glo) relative to plate median (fraction of plate median); higher = more viable cells; details: 5 µM; treatment time 24 h; reporter: 7TFP
# Procedure, shortened: (§1)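 Each entry is a luminescence signal normalised to the plate median, averaged over independent replicates. The replicate count was two, and the cells were colorectal cancer lines with stable lentiviral TCF/Wnt firefly luciferase reporters exposed to library compounds at a final 5 µM for 24 h. Firefly luciferase and CellTiterGlo were measured on parallel plates.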
# HCT116 = experiment: as above; details: 5 µM; treatment time 24 h; reporter: TCF4/Wnt
# Procedure, shortened: as §1
# SW480 [2] = experiment: as above; details: 5 µM; treatment time 24 h; reporter: 7TFP
# Procedure, shortened: as §1
# DLD1 [3] = experiment: TCF/Wnt firefly luciferase reporter signal relative to plate median (fraction of plate median); higher = higher Wnt reporter signal; details: 5 µM; treatment time 24 h; reporter: 7TFP
# Procedure, shortened: as §1
# SW480 [4] = experiment: as above; details: 5 µM; treatment time 24 h; reporter: 7TFP
# Procedure, shortened: as §1
SMILES,cell viability (DLD1 [1]),cell viability (HCT116),cell viability (SW480 [2]),TCF/Wnt firefly luciferase reporter signal (DLD1 [3]),TCF/Wnt firefly luciferase reporter signal (SW480 [4])
CC(C)C[C@H](CN)CC(=O)O,1.03 ± 0.073,1.05 ± 0.1,1.04 ± 0.014,1.09 ± 0.064,0.936 ± 0.011
CN1C[C@H](C(=O)N[C@]2(C)O[C@@]3(O)[C@@H]4CCCN4C(=O)[C@H](Cc4ccccc4)N3C2=O)C=C2c3cccc4[nH]cc(c34)C[C@H]21,0.967 ± 0.09,1.11 ± 0.078,1.03 ± 0.042,1.23 ± 0.25,1.16 ± 0.078
CNNC,0.936 ± 0.021,0.866 ± 0.11,0.945 ± 0.017,1.03 ± 0.14,0.894 ± 0.14
C=C1C[C@@H]2[C@H](CC[C@]3(C)C(=O)CC[C@@H]23)[C@@]2(C)C=CC(=O)C=C12,1.03 ± 0.11,1.12 ± 0.05,1.02 ± 0.031,0.961 ± 0.17,1.02 ± 0.13
Cc1cccc(C)c1NC1=NCCCS1,1.04 ± 0.073,1.01 ± 0.036,0.992 ± 0.012,1.07 ± 0.05,1.02 ± 0.083
NCCCNCCSP(=O)(O)O,1.02 ± 0.14,1.08 ± 0.071,1.06 ± 0.021,1.1 ± 0.028,1.05 ± 0.035
N#C[C@H](O[C@@H]1O[C@H](CO[C@@H]2O[C@H](CO)[C@@H](O)[C@H](O)[C@H]2O)[C@@H](O)[C@H](O)[C@H]1O)c1ccccc1,1.01 ± 0.09,1.04 ± 0.089,1.01 ± 0.042,0.757 ± 0.0042,0.916 ± 0.071
CN[C@@H]1[C@@H](O)[C@@H](O[C@@H]2[C@@H](O)[C@H](O[C@H]3O[C@H]([C@@H](C)O)[C@@H](O)[C@H](O)[C@H]3N)[C@@H](N)C[C@H]2N)OC[C@]1(C)O,1.075 ± 0.0071,1.04 ± 0.035,1.08 ± 0.071,0.964 ± 0.12,1.08 ± 0.085
O=c1[nH]c2ccccc2n1CCCN1CCC(n2c(=O)[nH]c3cc(Cl)ccc32)CC1 [Domperidone],0.898 ± 0.1,0.83 ± 0.042,0.94 ± 0.063,0.997 ± 0.09,0.814 ± 0.071
O=c1ccc2c(O)c3ccoc3cc2o1,1.005 ± 0.0071,0.8825 ± 0.005,1.02 ± 0.028,0.926 ± 0.037,0.886 ± 0.034
C[C@@H](CO)NC(=O)[C@@H]1C=C2c3cccc4[nH]cc(c34)C[C@H]2N(C)C1,0.983 ± 0.067,1.01 ± 0.061,0.939 ± 0.052,1.09 ± 0.099,0.98 ± 0.026
C[N+]1(C)[C@@H]2C[C@@H](OC(=O)[C@H](CO)c3ccccc3)C[C@H]1[C@@H]1O[C@@H]12,1.09 ± 0.021,0.971 ± 0.069,1.035 ± 0.0071,0.9885 ± 0.005,1.085 ± 0.0071
O=C1CC[C@@]2(O)[C@H]3Cc4ccc(O)c5c4[C@@]2(CCN3CC2CC2)[C@H]1O5,1.02 ± 0.093,0.914 ± 0.19,1.04 ± 0.035,0.985 ± 0.12,1.03 ± 0.028
CC(C)Nc1nc(Cl)nc(NC(C)C)n1,1.02 ± 0.049,0.952 ± 0.0014,0.949 ± 0.025,0.973 ± 0.038,0.944 ± 0.018
C=C(C)[C@H]1CN[C@H](C(=O)O)[C@H]1CC(=O)O,0.986 ± 0.035,1.01 ± 0.099,0.97 ± 0.0042,0.923 ± 0.11,0.947 ± 0.047
Cc1c(O)c(O)cc2c1CC=C1[C@@]2(C)CC[C@@]2(C)[C@@H]3C[C@](C)(C(=O)O)CC[C@]3(C)CC[C@]12C,0.88 ± 0.082,0.981 ± 0.069,1.03 ± 0.045,0.863 ± 0.073,0.846 ± 0.079
O=C1C=CC(=O)c2ccccc21,0.9965 ± 0.005,1.05 ± 0.042,0.989 ± 0.12,1.13 ± 0.057,0.963 ± 0.047
C[C@]12C=CC(=O)C=C1CC[C@@H]1[C@@H]2CC[C@]2(C)C(=O)CC[C@@H]12,1.07 ± 0.11,1.09 ± 0.035,1.11 ± 0.078,1.08 ± 0.19,1.025 ± 0.0071
COc1cc2c(cc1OC)[C@@H]1C(=O)c3ccc4oc(C(C)C)cc4c3O[C@@H]1CO2,0.923 ± 0.052,0.875 ± 0.14,0.75 ± 0.021,0.974 ± 0.028,0.749 ± 0.052
CC1NC(=O)C(NC(=O)c2cnc3ccccc3n2)COC(=O)C(C(C)C)N(C)C(=O)C2CSSCC(C(=O)N(C)C(C(C)C)C(=O)OCC(NC(=O)c3cnc4ccccc4n3)C(=O)NC(C)C(=O)N2C)N(C)C1=O (stereo not given) [Triostin A],0.968 ± 0.028,0.984 ± 0.08,0.992 ± 0.054,0.941 ± 0.073,0.871 ± 0.037
FC(F)(F)c1cccc(N2CCNCC2)c1,1.04 ± 0.13,1.05 ± 0.086,1.02 ± 0.014,0.943 ± 0.015,1.02 ± 0.045
COc1ccc2[nH]cc(CCN)c2c1,1.09 ± 0.078,1.06 ± 0.086,1.04 ± 0.093,0.924 ± 0.095,1.06 ± 0.014
C=CCc1ccc2c(c1)OCO2,0.985 ± 0.021,0.898 ± 0.13,1.06 ± 0.078,0.914 ± 0.16,0.952 ± 0.11
CC[C@@]1(O)C[C@H](O[C@H]2C[C@H](N(C)C)[C@H](O)[C@H](C)O2)c2c(cc3c(c2O)C(=O)c2c(O)cccc2C3=O)[C@H]1C(=O)OC,1.07 ± 0.17,0.9035 ± 0.0064,1.2 ± 0.12,1.4 ± 0.05,0.842 ± 0.028
CCCC(C)(COC(N)=O)COC(=O)NC(C)C (stereo not given),1.06 ± 0.014,0.994 ± 0.14,0.97 ± 0.0042,0.887 ± 0.088,0.992 ± 0.082
CCCC(C)C1(CC)C(=O)NC(=O)NC1=O (stereo not given),1 ± 0.079,0.981 ± 0.02,0.978 ± 0.0014,0.948 ± 0.018,0.933 ± 0.11
COc1ccc(C(CN(C)C)C2(O)CCCCC2)cc1 (stereo not given),1.06 ± 0.014,0.972 ± 0.035,1.03 ± 0.044,0.924 ± 0.069,0.907 ± 0.029
CCCCCCCCCCCC[C@@H](O)[C@H]1CC[C@H]([C@H](O)CCCC[C@H](O)CCCCC[C@@H](O)CC2=CC(C)OC2=O)O1 (stereo not given in full) [annonacin],0.926 ± 0.076,0.933 ± 0.014,0.92 ± 0.092,0.987 ± 0.075,0.923 ± 0.018
C[C@]12CCC(=O)C=C1CCc1ccc(O)cc12,1.03 ± 0.042,1.05 ± 0.05,1.05 ± 0.014,1.07 ± 0.14,1.03 ± 0.028
